Bioassay records from PubChem.
Shown are actives, neighbours in structure and some others; about 0.78% of the full set was active somewhere.
NCOA3 inh = SRC3 coactivator transcriptional activity inhibitors, primary screen, cell-based, luminescence | Nuclear receptor coactivator 3 (Homo sapiens), Q9Y6Q9 | HEK293 GAL4-SRC3 luciferase reporter | inhibition, % at 3.6 µM | 0.17% of 360,000 active;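 active means inhibition above a per-campaign cutoff, the mean of all compounds plus 3 SD, cut at about 60% in these data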;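 further: 0% = DMSO-treated cells and 100% = gossypol-treated cells at 36 µM; higher means less SRC3-driven luciferase light from the GAL4 reporter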
LRH-1 inv ag = LRH-1 (NR5A2) inverse agonists, primary screen, cell-based, luminescence, HEK293T, StAR-luciferase reporter; Nuclear receptor subfamily 5 group A member 2 (Homo sapiens), O00482; LRH-1 transfected, 24 h; inhibition, % at 3.6 µM; 0.13% of 360,000 active;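 active means inhibition above the mean inhibition of all tested compounds plus 3 SD, cut at about 73% in these data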;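 further: 0% = DMSO wells and 100% = reporter-only cells lacking LRH-1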
Target sequence (O00482 whole entry, looked up): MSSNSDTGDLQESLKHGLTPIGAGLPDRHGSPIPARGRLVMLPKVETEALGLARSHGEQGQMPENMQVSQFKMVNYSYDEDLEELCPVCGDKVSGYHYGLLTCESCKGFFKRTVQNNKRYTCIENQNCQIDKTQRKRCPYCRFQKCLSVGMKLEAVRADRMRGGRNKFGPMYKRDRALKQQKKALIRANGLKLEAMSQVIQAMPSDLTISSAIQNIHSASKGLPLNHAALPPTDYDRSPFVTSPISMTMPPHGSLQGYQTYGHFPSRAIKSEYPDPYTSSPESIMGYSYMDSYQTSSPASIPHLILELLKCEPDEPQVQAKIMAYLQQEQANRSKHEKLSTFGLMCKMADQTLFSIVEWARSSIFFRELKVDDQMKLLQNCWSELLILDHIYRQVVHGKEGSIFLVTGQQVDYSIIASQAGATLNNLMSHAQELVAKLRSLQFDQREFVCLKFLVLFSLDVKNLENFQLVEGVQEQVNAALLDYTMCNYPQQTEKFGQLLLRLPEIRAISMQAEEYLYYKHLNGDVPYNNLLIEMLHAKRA
SRC1 inh = SRC1 coactivator transcriptional activity inhibitors, primary screen, cell-based, luminescence; Nuclear receptor coactivator 1 (Homo sapiens), Q15788; 0.12% of 360,000 active; inhibition, % at 3.6 µM; HEK293 GAL4-SRC1 luciferase reporter;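 active means inhibition above the campaign mean plus 3 SD, with each screening campaign given its own cutoff, cut at about 60% in these data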;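 further: 0% = DMSO treated cells and 100% = gossypol at 36 µM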
EBV LMP1 NFkB = EBV LMP1-driven NF-kappaB luciferase reporter inhibitors, primary screen, cell-based, luminescence, single point. LMP1-induced NF-kappaB luciferase reporter cells. inhibition, % at 12.5 µM. 0.69% of 350,000 active; in the data active means inhibition above about 41%;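 further: 0% = neutral control wells and 100% = reference inhibitor control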
NCOA2 inhibitor = inhibition of GAL4-SRC2 driven luciferase reporter, primary screen, SRC2 inhibitor project, cell-based, luminescence; Nuclear receptor coactivator 2 (Homo sapiens), Q15596; HEK293 GAL4-SRC2 luciferase reporter; inhibition, % at 9 µM; 0.17% of 370,000 active;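 active means inhibition above the mean inhibition of all tested compounds plus 3 SD, set per campaign, cut at about 52% in these data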;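 further: 0% = DMSO treated cells and 100% = cells given Gossypol at 36 µM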
* = called active by the depositor; · = no result shown.

SMILES	NCOA3 inh	LRH-1 inv ag	SRC1 inh	EBV LMP1 NFkB	NCOA2 inhibitor
Cc1ccccc1CNC(=S)OC1CCC12CCC(c1ccccc1)CC2 (configuration not stated)	·	·	·	·	1.8
Cc1ccc(C(=O)N/N=C/c2c(O)ccc3ccccc23)cn1	74.0*	87.5*	68.4*	64.7*	48.0
O=C(NCCc1c[nH]c2ccccc12)OCc1cn(Cc2cc(F)cc(F)c2)nn1	·	·	·	·	-3.3
CC(Nc1ccccc1CO)C(=O)Nc1cccc(Cl)c1Cl (configuration not stated)	23.2	21.4	2.4	67.8*	2.5
CCC(=O)NC(c1cc(Cl)c2cccnc2c1O)C(C)C (configuration not stated)	15.8	20.6	11.7	47.2*	20.8
O=C1NC(=S)NC1=Cc1ccc2c(c1)CCC2	-1.6	-21.8	-9.6	93.1*	-22.9
COc1ccccc1/C=C/C(=O)c1ccccc1	-52.7	-22.6	-55.5	-16.9	-31.0
COC(=O)c1ccc(/C=C2/SC(=S)N(CCCC(=O)Nc3ccc(O)cc3)C2=O)cc1	8.6	-1.5	-5.7	22.1	35.5
CC(=O)NC(c1ccc(Cl)cc1)c1ccc2cccnc2c1O (configuration not stated)	34.8	60.3	28.2	62.9*	29.4
c1cncc(-c2ccc3ncnc(NCc4ccc5c(c4)OCO5)c3c2)c1	-8.3	0.8	6.5	1.1	17.2
OC1(c2cccc(C(F)(F)F)c2)CCN(c2ncnc3c2[nH]c2ccc(F)cc23)CC1	8.6	16.8	13.7	44.0*	14.5
Oc1ccc2ccccc2c1N=Nc1ccccn1	13.3	25.1	8.2	63.0*	24.1
COCCN(C(=O)CCC(=O)Nc1cc(C)on1)C(C(=O)NC1CCCC1)c1ccccc1C (configuration not stated)	10.8	2.8	-5.8	-18.1	-1.8
Oc1ccccc1C1=Nc2ncnn2C(c2ccc(F)cc2)C1 (configuration not stated)	-0.3	20.4	-10.8	61.8*	3.3
Nc1nc(N)nc(-c2cc(C(F)(F)F)ccc2Cl)n1	1.4	6.8	-15.5	-5.8	-3.7
Cc1ccc(NC(=S)NCc2ccccn2)cc1	6.7	-17.3	-13.9	-3.9	-16.1
CC(C)CCCCCCCCCCCCC(=O)NCC(=O)NC1C(O)C(O)C(Nc2ncnc3nc[nH]c23)OC1C(O)CO (configuration not stated)	93.4*	98.8*	95.3*	87.9*	·
COc1ccc(-c2nc(CN3CCC(C(=O)N4CCOCC4)CC3)c(C)o2)cc1OC	-12.3	-0.8	8.9	1.2	-23.3
N/C(=N\OC(=O)c1cccc(Br)c1)c1ccccn1	-47.2	-58.4	-48.8	45.1*	-2.1
Cc1nn(-c2ccccc2)c(N2CCCC2)c1/C=N/NC(=O)c1ccccc1O	0.1	-58.2	-2.9	10.2	-5.2
COC(=O)C1CN(Cc2ccccc2)CCS(=O)(=O)N1Cc1ccc(F)cc1 (configuration not stated)	·	·	·	·	6.2
c1ccc(C2=NNC(=NC3CC3)SC2)cc1	-59.5	-80.3	-77.2	47.6*	-3.5
COc1ccc(/C=C2/SC(=S)N(CCCC(=O)Nc3ccccc3C(=O)O)C2=O)cc1	35.2	23.4	36.3	16.6	66.3*
COc1cccc(/C=N/NC(=O)c2c(C)nc3ccc(Cl)cn23)c1O	77.9*	89.7*	47.4	61.1*	14.7
C=CCn1c(C)cc(C2=NNC(=Nc3ccc(C)cc3)SC2)c1C	17.2	-1.7	-2.9	-13.4	-12.2
SMILES	NCOA3 inh	LRH-1 inv ag	SRC1 inh	EBV LMP1 NFkB	NCOA2 inhibitor
Cc1cccc(CCNC(=O)Cn2nc(-c3ccccc3)ccc2=O)c1	·	·	·	·	23.4
CC(=O)Nc1sc(N/N=C/c2ccccc2)nc1-c1ccc(C)cc1	-35.8	-25.9	-21.6	-0.7	-45.3
CC(C)N1CCN(c2ccc(OC[C@H]3CO[C@](Cn4cncn4)(c4ccc(Cl)cc4Cl)O3)cc2)CC1	-9.5	-27.1	-8.3	56.3*	-11.0
CC(=NNc1nc2ccccc2s1)c1ncccn1	-127.9	-109.3	-175.4	62.8*	-46.4
COc1ccccc1/C=C/C(=O)c1c2c(c(C)[nH]c1=O)CCCC2	65.3*	12.2	30.7	14.9	58.0*
Cc1ccccc1NC(=O)C(Cl)=C(Cl)Cl	3.2	-16.2	4.3	90.0*	6.9
COC(=O)CSc1ncnc2c1sc1nc3c(cc12)COC(C)(C)C3	-10.7	-6.7	-32.4	51.3*	-9.9
COC(=O)c1ccc(NC(=O)c2nc(S(=O)(=O)Cc3cccc(C)c3)ncc2Cl)cc1	-58.5	11.4	-80.7	19.6	59.6*
CS(=O)(=O)Nc1ccc(C2=NN(S(C)(=O)=O)C(c3ccccc3)C2)cc1 (configuration not stated)	-6.6	-4.8	-26.8	65.6*	-73.1
S=c1[nH]nc(-c2n[nH]c3c2CCC3)n1N=Cc1ccc(OCc2ccccc2)cc1	·	·	·	·	-28.9
c1ccc(-c2nc(NCc3ccco3)c3ccccc3n2)nc1	16.4	34.3	9.1	63.3*	10.9
C=C1C(=O)[C@]23C[C@H]1CC[C@H]2[C@]1(C)CCC[C@@](C)(C(=O)OC)[C@H]1C[C@@H]3O	·	·	·	·	84.0*
CCc1ccc(/C=C2/SC(=S)N(CCC(=O)NCCCN3CCOCC3)C2=O)cc1	-5.6	-6.0	-50.7	-1.7	-27.4
COc1ccccc1-c1noc(-c2ccccc2)n1	-101.8	-144.8	-88.2	47.2*	-35.8
CCOc1cc(/C=N/N2CCN(Cc3ccccc3)CC2)ccc1O	-5.9	26.0	-5.1	45.0*	9.3
CCOC(=O)c1[nH]cnc1N=Nc1c(O)ccc2ccccc12	4.8	4.6	16.5	46.7*	-4.3
CN(c1ccc(C(=O)NCc2cccnc2)cc1)S(C)(=O)=O	9.5	-9.2	3.8	-11.0	1.1
COc1cccc(/C=C2\SC(=S)N(CCC(=O)NCCc3ccc(O)cc3)C2=O)c1	-17.1	5.7	10.0	41.4*	0.8
CC(COc1ccc(S(C)(=O)=O)cc1)CN1CCC(C(O)(c2ccccc2)c2ccccc2)CC1 (configuration not stated)	·	·	·	·	-22.8
CCOc1cc([N+](=O)[O-])cc2c1C(=O)Nc1ccccc1O2	-14.9	18.9	2.5	69.1*	-30.3
COc1ccccc1C(=O)Nc1nc2ccccc2[nH]1	80.1*	84.3*	83.7*	88.0*	94.0*
O=C(CN1C(=O)C2C3C=CC(C3)C2C1=O)NCCC1=CCCCC1 (configuration not stated)	-37.3	-7.1	-14.7	76.2*	5.2
COc1ccc(CN2CN3Cc4ccccc4C3CS2(=O)=O)cc1 (configuration not stated)	·	·	·	·	-7.5
Nc1nc(N)nc(-c2cc(Cl)ccc2Cl)n1	-28.3	17.0	-3.7	83.6*	-7.5
COc1ccc(N(CC(=O)Nc2ccccc2C(=O)N2CCCC2)S(C)(=O)=O)cc1	-15.3	-3.3	-6.7	-0.3	-4.8
